Our source for the outcome values is PubChem BioAssay (Tox21).

SMILES strings stand for the structures. The source made the active and inactive calls. Calls come from the whole dose curve; as a rule, active = well fitted curve in the direction sought with a large enough effect in the repeat runs; inconclusive = weak or mixed curves; inactive = flat fitted curve, though single readings scatter.

The nature of the test: qHTS assay to test for compound auto fluorescence at 460 nm (blue) in HepG2 cell free culture (AID 720685). Conditions: Cell-free culture medium, blue autofluorescence 405/460 nm; series mostly up to 91.3 µM. The text has this:
U.S. Tox21 Program National Center for Advancing Translational Sciences [NCATS] NIH Chemical Genomics Center [NCGC] U.S. Environmental Protection Agency [EPA] National Institutes of Environmental Health Sciences [NIEHS] National Toxicology Program [NTP] U.S. Food and Drug Administration [FDA] Tox21 Assay Overview: Compound auto fluorescence often interferes with screening of the compound library against various biological targets and signaling pathways. Some of these compounds may have fluorophoric properties. Such properties may interfere with the assay outputs resulting in false positives and/or negatives. To decrease such complications and ensure the compound activities are relevant in terms of biological response, the Tox21 10K compound library was screened for auto fluorescence. From the fluorophores used as reporter signals in our screening assays, the auto fluorescence equivalencies of compounds against three fluorophores have been evaluated: Triamterene, Fluorescein and Rose Bengal sodium for blue, green and red fluorescence, respectively. The fluorescence intensities were measured using Excitation/Emission wavelengths at 405/460nm, 485/535nm and 540/590nm for blue, green and red labels, respectively. This assay includes the blue fluorescence data.
Tox21 Assay Protocol Summary: 5 uL of culture medium (MEM containing 10% FBS) per well was dispensed into black wall/clear bottom 1536-well plates using a Multidrop Combi Dispenser (ThermoFisher Scientific, Waltham, MA). After 23 nL compound or DMSO vehicle was transferred into assay plate by a pintool work station (Kalypsys, San Diego, CA), fluorescence intensities in the assay plates were measured by an Envision (PerkinElmer, Shelton, CT) plate reader using three labels for measuring blue, green and red fluorescence at […] 460, 535 and 590nm respectively.
With `C/C=C1/CC2C=CC1C2` (stereo not given), the molecule was classed as inactive.

With `O=P(OC(CCl)CCl)(OC(CCl)CCl)OC(CCl)CCl`, the molecule was called inactive.

Consider `CC(=O)Nc1cccc(O)c1`, for which the call was inactive.

Regarding `C=C(C)C(=O)Nc1ccc(Cl)c(Cl)c1`, the result was inactive.

Consider `CCCCC(CC)COC(=O)CS` (stereo not given), for which the call was inactive.

`CCCCC(CC)COC(=O)C(C#N)=C(c1ccccc1)c1ccccc1` (stereo not given): the call was inactive.

`O=C(OCCOCCOC(=O)c1ccccc1)c1ccccc1`: the outcome was inactive.

For `CCCCCC1=CCCC1=O`, the molecule was classed as inactive.

With `COc1cc(Cc2cnc(N)nc2N)cc(OC)c1OC`, the outcome was inactive.

Take `CCCCC(CC)CO` (stereo not given): the call was inactive.

Take `c1ccc2scnc2c1`: the molecule was classed as inactive.

With `CC(=O)Nc1ccccc1`, the call was inactive.

Take `CCCCCCCCCCCCCCO`: the result was inactive.

For `COS(C)(=O)=O`, the call was inactive.

As for `CC1=CC(=O)NS(=O)(=O)O1`, the molecule was classed as inactive.

Regarding `CC(C)(C)[C@@H](O)[C@@H](Cc1ccc(Cl)cc1)n1cncn1`, the call was inactive.

For `C=CCNC(N)=S`, the molecule was called inactive.

Consider `CCCCCCCCCCCCS`, for which the molecule was called inactive.

For the molecule `CC[C@H](C)C(=O)O[C@H]1C[C@@H](C)C=C2C=C[C@H](C)[C@H](CC[C@@H]3C[C@@H](O)CC(=O)O3)[C@H]21`, the outcome was inactive.

Turning to `CCCCCCCC(=O)OC`, the molecule was called inactive.

`Cc1cc(C)c(C)cc1C`: the call was inactive.

On to `CCc1ccc(CCOc2ccc(CC3SC(=O)NC3=O)cc2)nc1` (stereo not given), for which the call was inactive.

As to `OCCOCCN1CCN(C2=Nc3ccccc3Sc3ccccc32)CC1`, the molecule was called inactive.

On to `NNc1nncc2ccccc12`, for which the molecule was classed as inactive.

For `C[C@H]1C[C@H]2[C@@H]3CCC4=CC(=O)C=C[C@]4(C)[C@@]3(F)[C@@H](O)C[C@]2(C)[C@@]1(O)C(=O)CO`, the molecule was called inactive.

As for `O=[N+]([O-])c1ccc(/C=C/c2ccc([N+](=O)[O-])cc2S(=O)(=O)O)c(S(=O)(=O)O)c1`, the result was inactive.

As for `COCCCOc1ccnc(CS(=O)c2nc3ccccc3[nH]2)c1C` (stereo not given), the molecule was called inactive.

Regarding `Nc1ccccc1[N+](=O)[O-]`, the result was inactive.

With `CCCCCCCCCCCCc1ccccc1`, the outcome was inactive.

Regarding `O=C(CC(C(=O)OC1CCCCC1)S(=O)(=O)O)OC1CCCCC1` (stereo not given), the molecule was classed as inactive.

For the molecule `CCCCC(CC)COC(=O)CCCCC(=O)OCC(CC)CCCC` (stereo not given), the molecule was classed as inactive.

For the molecule `OC[C@H]1O[C@@](CO)(O[C@H]2O[C@H](CO)[C@@H](O)[C@H](O)[C@H]2O)[C@@H](O)[C@@H]1O`, the call was inactive.

With `N[C@@H](Cc1cc(I)c(Oc2cc(I)c(O)c(I)c2)c(I)c1)C(=O)O`, the molecule was classed as inactive.

For `CC(O)COCC(C)O` (stereo not given), the molecule was called inactive.

On to `Cc1cnc(C(=O)NCCc2ccc(S(=O)(=O)NC(=O)NC3CCCCC3)cc2)cn1`, for which the result was inactive.

Regarding `Cc1occc(=O)c1O`, the call was inactive.

For the molecule `C[Si](O[Si](C)(C)C)O[Si](C)(C)C`, the outcome was inactive.

Regarding `O=C(O)c1ccc(C(=O)O)cc1`, the result was inactive.

Consider `C=C(C)C(=O)OCCOCCOCCOC(=O)C(=C)C`, for which the call was inactive.

On to `O=C(O)CC(C(=O)O)C(CC(=O)O)C(=O)O` (stereo not given), for which the result was inactive.
